Outcome and AC50 data for 10 compounds are collected here from PubChem BioAssay (EPA / NIEHS).

Activity calls are given as the source filed them. Rule for the calls: active = hit-call score of the fitted dose curve at least 0.9, where 1 is the maximum; inactive = score below 0.9.

Common to all, as to settings: mRNA level, 48 h; actives raise or lower the signal
Read-out in test [1]: solute carrier (SLCO1B1), SLCO1B1 (gene 10599)
The test can be described thus: LTEA_HepaRG_SLCO1B1: Life Technologies and Expression Analysis (LTEA) Assay for solute carrier (SLCO1B1) using HepaRG (AID 2283530). The procedure, abridged: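 SLCO1B1 transcript read by qRT-PCR (Fluidigm arrays), normalized to three housekeeping genes, after 48 h chemical exposure of HepaRG cells; bidirectional concentration-response fitting versus 0.5% DMSO baseline. Eight-point half-log series, maximum 100 uM.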

Read-out in test [2]: sulfotransferase 2A1 (SULT2A1), SULT2A1 (gene 6822)
The test can be described thus: LTEA_HepaRG_SULT2A1: Life Technologies and Expression Analysis (LTEA) Assay for sulfotransferase 2A1 (SULT2A1) using HepaRG (AID 2283531). The procedure, abridged: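 HepaRG, 48 h chemical exposure, 8-pt half-log curve from 100 uM in 0.5% DMSO, duplicates. Readout: TaqMan qRT-PCR of SULT2A1 mRNA, housekeeping-normalized. Bidirectional fit vs DMSO baseline.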

Read-out in test [3]: Transforming Growth Factor (TGFA), TGFA (gene 7039)
The test can be described thus: LTEA_HepaRG_TGFA: Life Technologies and Expression Analysis (LTEA) Assay for Transforming Growth Factor (TGFA) using HepaRG (AID 2283532). The procedure, abridged:
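Differentiated HepaRG cells exposed 48 hours in serum-free induction medium, 0.5% DMSO vehicle, 8-point half-log series from 100 uM, in duplicate. TGFA mRNA by TaqMan qRT-PCR, normalised to ACTB, GAPDH, POLR2A; bidirectional fit versus DMSO.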

Read-out in test [4]: Transforming Growth Factor (TGFB1), TGFB1 (gene 7040)
The test can be described thus: LTEA_HepaRG_TGFB1: Life Technologies and Expression Analysis (LTEA) Assay for Transforming Growth Factor (TGFB1) Transporter using HepaRG (AID 2283533). The method, boiled down:
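qRT-PCR readout of TGFB1 transcript in HepaRG lysates, normalized to three housekeeping genes; gain or loss of signal fitted relative to 0.5% DMSO vehicle. Exposure: 48 h, 8-point curve from 100 uM, duplicate wells.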

Read-out in another test: TIMP1, TIMP1 (gene 7076)
The test can be described thus: LTEA_HepaRG_TIMP1: Life Technologies and Expression Analysis (LTEA) Assay for TIMP1 using HepaRG (AID 2283534).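 Note: TaqMan qRT-PCR signal normalized to ACTB GAPDH and POLR2A housekeeping genes.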 The method, boiled down:
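HepaRG, 48 h exposure, 8-pt half-log series from 100 uM in 0.5% DMSO, duplicates; TIMP1 transcript by Fluidigm qRT-PCR, housekeeping-normalized; bidirectional curve fit vs DMSO baseline.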

Read-out in test [5]: Tumor necrosis factor receptor 1 (TNFRSF1A), TNFRSF1A (gene 7132)
The test can be described thus: LTEA_HepaRG_TNFRSF1A: Life Technologies and Expression Analysis (LTEA) Assay for Tumor necrosis factor receptor 1 (TNFRSF1A) using HepaRG (AID 2283535). The method, boiled down: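 HepaRG, 48 h plating then 48 h chemical exposure, serum-free induction media; 8-pt CRC from 100 uM, half-log, 0.5% DMSO vehicle, duplicates. Readout: TaqMan qRT-PCR (Fluidigm), housekeeping-gene normalized; bidirectional fit vs DMSO.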

Read-out in test [6]: Thyroid Hormone Responsive (THRSP), THRSP (gene 7069)
The test can be described thus: LTEA_HepaRG_THRSP: Life Technologies and Expression Analysis (LTEA) Assay for Thyroid Hormone Responsive (THRSP) using HepaRG (AID 2283536). The procedure, abridged:
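Differentiated HepaRG cells treated 48 h in serum-free induction medium with 8 half-log concentrations up to 100 uM (0.5% DMSO), duplicates. THRSP mRNA by TaqMan qRT-PCR normalised to ACTB, GAPDH, POLR2A; bidirectional fit versus DMSO.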

Read-out in test [7]: Cellular tumor antigen p53 (Homo sapiens) (UniProt P04637)
The test can be described thus: LTEA_HepaRG_TP53: Life Technologies and Expression Analysis (LTEA) Assay for Tumor Protein P53 (TP53) using HepaRG (AID 2283537). The method, boiled down:
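TP53 transcript measured by qRT-PCR, normalized to three housekeeping genes, after 48 h treatment of human HepaRG cultures with chemicals from 100 uM downward in half-log steps (0.5% DMSO vehicle, serum-free induction medium). Up- or down-regulation fitted against DMSO.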

Read-out in test [8]: UDP glucuronosyltransferase (UGT1A1), UGT1A1 (gene 54658)
Put plainly: LTEA_HepaRG_UGT1A1: Life Technologies and Expression Analysis (LTEA) Assay for UDP glucuronosyltransferase (UGT1A1) using HepaRG (AID 2283538). The procedure, abridged:
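HepaRG cells, 0.5% DMSO vehicle, 48 h exposure in serum-free induction medium to 8-point half-log series topping at 100 uM, in duplicate. UGT1A1 mRNA by Fluidigm qRT-PCR, normalized to ACTB/GAPDH/POLR2A; bidirectional fit versus DMSO.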

Read-out in test [9]: UDP glucuronosyltransferase (UGT1A6), UGT1A6 (gene 54578)
Put plainly: LTEA_HepaRG_UGT1A6: Life Technologies and Expression Analysis (LTEA) Assay for UDP glucuronosyltransferase (UGT1A6) using HepaRG (AID 2283539). The method, boiled down: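 qRT-PCR readout of UGT1A6 mRNA (normalized to ACTB/GAPDH/POLR2A) in differentiated HepaRG cells after 48 h chemical exposure; 8 concentrations, top 100 uM, half-log steps, 0.5% DMSO. Bidirectional curve fit relative to DMSO baseline.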

Chain of Cellular tumor antigen p53 (Homo sapiens) (P04637 whole entry, looked up): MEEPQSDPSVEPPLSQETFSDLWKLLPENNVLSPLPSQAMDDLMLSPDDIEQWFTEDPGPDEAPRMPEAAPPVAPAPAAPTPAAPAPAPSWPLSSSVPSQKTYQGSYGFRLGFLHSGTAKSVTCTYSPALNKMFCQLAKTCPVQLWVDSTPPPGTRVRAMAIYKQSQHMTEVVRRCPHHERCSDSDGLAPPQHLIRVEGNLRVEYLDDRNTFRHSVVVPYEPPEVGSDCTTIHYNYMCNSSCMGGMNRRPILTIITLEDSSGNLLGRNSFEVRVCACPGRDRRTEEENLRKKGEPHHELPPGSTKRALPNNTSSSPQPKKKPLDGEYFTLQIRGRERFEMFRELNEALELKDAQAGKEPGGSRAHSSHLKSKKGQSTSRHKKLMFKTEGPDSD

Broadly, the AC50 is the midpoint of the concentration-response curve, whichever way the signal moves. For `O=P(O)(O)CCCl`, the outcome in [1] was “inactive”; in test [2], “inactive”; in test [3], “inactive”; in test [4], “inactive”; in the test with TIMP1, TIMP1 (gene 7076), “inactive”; in [5], “inactive”. For the same compound, the outcome in [6], in test [8] and in test [9] was inactive. In addition, the AC50 in test [7] was 0.254 µM (active).
Consider `CC1(C)C(C(=O)OC(C#N)c2cccc(Oc3ccccc3)c2)C1(C)C` (centres undefined), for which the outcome is “inactive” in [1]; “inactive” in [2]; “inactive” in test [3]; “inactive” in [4]; “inactive” in the test with TIMP1, TIMP1 (gene 7076); “inactive” in test [5]. Also, the compound was classed as inactive in test [6], in test [7] and in test [9]. For the same compound, in [8], the AC50 is 50 µM (active).
Regarding `COCC(C)N(C(=O)CCl)c1c(C)csc1C` (centres undefined), the outcome in [1] is “inactive”; in test [2], “inactive”; in test [3], “inactive”; in test [4], “inactive”; with TIMP1, TIMP1 (gene 7076), “inactive”; in test [5], “inactive”. The compound was called inactive in test [6], in test [7] and in test [9]. Also, the AC50 in test [8] is 22.2 µM (active).
On to `CC(C)(C)C(=O)C(Oc1ccc(Cl)cc1)n1cncn1` (centres undefined), for which the outcome in test [1] was “inactive”; in test [3], “inactive”; in test [4], “inactive”; in the test with TIMP1, TIMP1 (gene 7076), “inactive”; in [5], “inactive”; in test [7], “inactive”. Moreover, the call in test [9] was inactive. In addition, the half-maximal activity concentration (AC50) was 33 µM (active) in test [6] and 6.35 µM (active) in test [8].
Take `OC(c1ccc(Cl)cc1)(c1ccc(Cl)cc1)C(Cl)(Cl)Cl`: the AC50 in test [1] was 81.6 µM (active); in [2] it was 93.9 µM (active); in test [3], 70.5 µM (active); in [4], 50 µM (active); in test [5], 50 µM (active); in [7], 50 µM (active). In addition, the AC50 in [8] is 85.3 µM (active); in test [9], 79.3 µM (active). For the same compound, the outcome with TIMP1, TIMP1 (gene 7076) is “inactive”; in test [6], “inactive”.
Take `Nc1c(Cl)c(F)nc(OCC(=O)O)c1Cl`: the outcome in [1] was “inactive”; in test [2] it was “inactive”; in test [3], “inactive”; in test [4], “inactive”; with TIMP1, TIMP1 (gene 7076), “inactive”; in test [5], “inactive”. Moreover, the call in [6], in test [7], in [8] and in [9] was inactive.
As for `O=C(Nc1ccccc1-c1ccc(Cl)cc1)c1cccnc1Cl`, the outcome was “inactive” in test [1]; “inactive” in test [2]; “inactive” in test [3]; “inactive” in test [4]; “inactive” in the test with TIMP1, TIMP1 (gene 7076); “inactive” in [5]. Further, the call in test [6], in [7], in [8] and in test [9] was inactive.
In the case of `CC(C)N1C(=O)c2ccccc2NS1(=O)=O`, the outcome is “inactive” in [1]; “inactive” in [2]; “inactive” in test [3]; “inactive” in [4]; “inactive” with TIMP1, TIMP1 (gene 7076); “inactive” in [5]. Also, the outcome in test [6], in test [7], in [8] and in [9] was inactive.
Regarding `CCCC(=NOCC)C1=C(O)CC(CC(C)SCC)CC1=O` (centres undefined), the outcome in [1] was “inactive”; in test [2], “inactive”; in test [3], “inactive”; in [4], “inactive”; with TIMP1, TIMP1 (gene 7076) it was “inactive”; in [5], “inactive”. Besides, the call in test [6], in test [7] and in test [9] was inactive. Moreover, the concentration at half-maximal activity (AC50) in test [8] is 50.2 µM (active).
Take `CNC(=O)N(C)c1nnc(C(C)(C)C)s1`: the outcome was “inactive” in test [1]; “inactive” in test [2]; “inactive” in test [3]; “inactive” in test [4]; “inactive” in the test with TIMP1, TIMP1 (gene 7076); “inactive” in [5]. In addition, the compound was called inactive in test [6], in test [7], in test [8] and in test [9].
